Experimental findings from PubChem BioAssay (Tox21) are described below.

Records with an inconclusive call do not appear. Unmarked numbers belong to inactive results. Unless noted, calls come from the whole dose curve; as a rule, active = well fitted cell-killing curve with a large enough effect in the repeat runs; inconclusive = weak or mixed curves, or effect the other way; inactive = no such curve, though single readings can be large or run the other way.
% is set by controls: 0 for no effect and ±100 for the full control effect.

A short description of one assay: qHTS assay to identify small molecule antagonists of the vitamin D receptor (VDR) signaling pathway - cell viability counter screen (AID 743225). Note: nearly all actives have a fitted effect of over 50% in size. Particulars: VDR-bla HEK293T viability, CellTiter-Glo luminescence, 16 h; series mostly up to 61 µM; viability change, negative = cytotoxic: at the top concentration. The gist of the method:
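Viability counter screen run in the same wells as the beta-lactamase reporter assay: HEK 293T VDR-UAS-bla cells, 16 h compound exposure at 37C with 3 nM (final) 1-alpha,25-dihydroxyvitamin D3. CellTiter-Glo luminescence, 30 min, room temperature.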
Consider `O=C(O)/C=C/c1ccc(Cn2ccnc2)cc1`, for which the “viability change, negative = cytotoxic” value is 8.18%.

On to `CSc1ccc(C=O)cc1`, for which the “viability change, negative = cytotoxic” value is -1.26%.

As for `CCC(C)(C)C1CCC(OC)CC1` (stereo not given), the “viability change, negative = cytotoxic” value is -2.43%.

Take `C=CCSCC1Nc2cc(Cl)c(S(N)(=O)=O)cc2S(=O)(=O)N1` (stereo not given): the “viability change, negative = cytotoxic” value was 1.46%.

As to `C[C@H]1O[C@@H](n2cc(F)c(=O)[nH]c2=O)[C@H](O)[C@@H]1O`, the “viability change, negative = cytotoxic” value was 12%.

As to `Cc1c(F)cc2c(=O)c(C(=O)O)cn3c2c1CCC3C` (stereo not given), the “viability change, negative = cytotoxic” value was -2.15%.

Turning to `CCCOCC(C)OCC(C)O` (stereo not given), the “viability change, negative = cytotoxic” value is 15.8% [at 78.8 µM].

For `C#CC(O)CCCCC` (stereo not given), the “viability change, negative = cytotoxic” value is 4.61% [at 78.8 µM].

Take `CC(C)N1C(=O)c2ccccc2C1=O`: the “viability change, negative = cytotoxic” value is -4.29%.

`O=S(=O)(O)c1ccccc1O`: the “viability change, negative = cytotoxic” value is 17.7%.

On to `NS(=O)(=O)c1cc2c(cc1Cl)NC(CSCc1ccccc1)=NS2(=O)=O`, for which the “viability change, negative = cytotoxic” value is 13.3%.

For the compound `CC(=O)c1ccc(C)cc1`, the “viability change, negative = cytotoxic” value is -2.09%.

`CC(CCO)CCCC(C)(C)O` (stereo not given): the “viability change, negative = cytotoxic” value is -0.677%.

`CC1(C)OC(=O)Nc2ccc(Br)cc21`: the “viability change, negative = cytotoxic” value was 11.5%.

Turning to `CCCCCCCCN(C)CCCCCCCC`, the “viability change, negative = cytotoxic” value was -8.94% [at 78.8 µM].

For the compound `CC(C)COC(=O)c1ccccc1O`, the “viability change, negative = cytotoxic” value was 0.29%.

On to `CCCCC=O`, for which the “viability change, negative = cytotoxic” value was 7.63%.

Another assay in a line: qHTS assay to identify small molecule agonists of the NFkB signaling pathway (AID 1159509; active = well fitted curve in the direction sought with a large enough effect in the signal ratio in the repeat runs, not every such curve was filed as active; the % refers to the signal ratio). To be noted: NFkB-bla ME-180 cells, beta-lactamase FRET ratio, 5 h; series mostly up to 61 µM; activation: at the top concentration. Put shortly: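 ME-180 NFkB-bla, 2,000 cells/well, overnight plating; cpd pinned in DMSO, 5 h 37 C; B/G FRET substrate 1.5 h RT; ex 405, em 460/530 nm.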
For `Cc1ncc(CSSCc2cnc(C)c(O)c2CO)c(CO)c1O`, the “activation” value is -0.741%.

Turning to `CCCCCCC(CCCCCCCCCCC(=O)OCC(COC(C)=O)OC(C)=O)OC(C)=O` (stereo not given), the “activation” value is -0.0812%.

In the case of `NC(=O)Nc1nc2ccccc2[nH]1`, the “activation” value is -0.208%.

Consider `Cc1nc(-c2ccc(OCC(C)C)c(C#N)c2)sc1C(=O)O`, for which the “activation” value is -0.161%.

As for `CC(C)[C@H](N)C(=O)OCCOCn1cnc2c(=O)[nH]c(N)nc21`, the “activation” value is 0.605%.

Take `O=C(O)C(O)[C@H](O)[C@@H](O)[C@H](O)[C@H](O)CO` (stereo not given in full): the “activation” value is -0.669% [at 78.8 µM].

Consider `CC(O)CN(CCCN(C)C)CCCN(C)C` (stereo not given), for which the “activation” value is 0.409%.

For the compound `Cc1cc(C)c(NC(=O)CN(CC(=O)O)CC(=O)O)c(C)c1Br`, the “activation” value is -0.339%.

Consider `CCCC=O`, for which the “activation” value is -0.164%.

As to `CC(C)(O)C(=O)c1ccc(OCCO)cc1`, the “activation” value was -0.0812%.

On to `CC(C)(O)c1ccccc1`, for which the “activation” value was -0.233%.

`CCc1cc(S(=O)(=O)O)c2cc(C(C)C)cccc1-2`: the “activation” value was 0.476%.

Take `Cc1onc(-c2ccccc2)c1-c1ccc(S(N)(=O)=O)cc1`: the “activation” value is -0.452%.

With `N#CCc1ccccc1[N+](=O)[O-]`, the “activation” value is 0.0086%.

For `O=C1C(CCS(=O)c2ccccc2)C(=O)N(c2ccccc2)N1c1ccccc1` (stereo not given), the “activation” value is -0.0119%.

In the case of `CCOC(=O)Cn1c(=O)sc2cccc(Cl)c21`, the “activation” value is 1.68%.

In the case of `O=C(O)c1cccc(C(=O)O)n1`, the “activation” value was 0.833%.

With `CCCCCC[C@@H](CCC)C(=O)O`, the “activation” value was 0.0334%.

Consider `Cc1cc(C)cc(OCC2CNC(=O)O2)c1` (stereo not given), for which the “activation” value is -0.0564%.

Turning to `NC(=O)c1ncn([C@@H]2O[C@H](CO)[C@@H](O)[C@H]2O)c1O`, the “activation” value is -0.0935%.

For `NCCN1CCNC1=O`, the “activation” value is -0.422%.

Regarding `O=C(O)/C=C/c1ccc(Cn2ccnc2)cc1`, the “activation” value was 0.173%.

Regarding `CSc1ccc(C=O)cc1`, the “activation” value was -0.0919%.

Regarding `CCC(C)(C)C1CCC(OC)CC1` (stereo not given), the “activation” value is 0.461%.

On to `C=CCSCC1Nc2cc(Cl)c(S(N)(=O)=O)cc2S(=O)(=O)N1` (stereo not given), for which the “activation” value is 0.248%.

`C[C@H]1O[C@@H](n2cc(F)c(=O)[nH]c2=O)[C@H](O)[C@@H]1O`: the “activation” value was 0.305%.

Regarding `Cc1c(F)cc2c(=O)c(C(=O)O)cn3c2c1CCC3C` (stereo not given), the “activation” value was -0.418%.

Take `CCCOCC(C)OCC(C)O` (stereo not given): the “activation” value was -0.138% [at 78.8 µM].

In the case of `C#CC(O)CCCCC` (stereo not given), the “activation” value is -0.299% [at 78.8 µM].

As to `CC(C)N1C(=O)c2ccccc2C1=O`, the “activation” value was -0.521%.

`O=S(=O)(O)c1ccccc1O`: the “activation” value was 0.111%.

In the case of `NS(=O)(=O)c1cc2c(cc1Cl)NC(CSCc1ccccc1)=NS2(=O)=O`, the “activation” value was -1.17%.

On to `CC(=O)c1ccc(C)cc1`, for which the “activation” value was -0.285%.

Consider `CC(CCO)CCCC(C)(C)O` (stereo not given), for which the “activation” value was -0.303%.

For the compound `CC1(C)OC(=O)Nc2ccc(Br)cc21`, the “activation” value was -0.181%.

Turning to `CCCCCCCCN(C)CCCCCCCC`, the “activation” value was 0.541% [at 78.8 µM].

On to `CC(C)COC(=O)c1ccccc1O`, for which the “activation” value was 0.258%.

Regarding `CCCCC=O`, the “activation” value was -0.192%.
